This note sets out measurements from PubChem BioAssay (EPA / NIEHS).

Active and inactive are the calls of the source. How the source made its calls: active means hit-call score of the fitted dose curve at least 0.9, where 1 is the maximum; inactive means score below 0.9.

As a reminder, the AC50 is the concentration at which the activity in the assay is half-maximal.

The assay can be described thus: APR_HepG2_MitoticArrest_72hr: Apredica 72-hour HepG2 Assay for Mitotic Arrest (AID 2282918). Particulars: high-content imaging, actives raise or lower the signal. How it is done:
APR_HepG2_72hr is a cell-based, multiplexed-readout assay that uses HepG2, a human liver cell line, with measurements taken at 72 hours after chemical dosing in a 384-well plate.APR_HepG2_MitoticArrest_72hr is one of 10 assay component(s) measured or calculated from the APR_HepG2_72hr assay. It is designed to make measurements of cell phenotype, a form of morphology reporter, as detected with fluorescence intensity signals by HCS Fluorescent Imaging technology.Data from the assay component APR_HepG2_MitoticArrest_72hr was analyzed into 1 assay endpoint. This assay endpoint, APR_HepG2_MitoticArrest_72hr, was analyzed with bidirectional fitting relative to DMSO as the negative control and baseline of activity. Using a type of morphology reporter, measures of protein for gain or loss-of-signal activity can be used to understand the signaling at the pathway-level as they relate to the gene . Furthermore, this assay endpoint can be referred to as a primary readout, because this assay has produced multiple assay endpoints where this one serves a signaling function. To generalize the intended target to other relatable targets, this assay endpoint is annotated to the cell cycle intended target family, where the subfamily is arrest.
Cells were treated with dimethyl sulfoxide (DMSO) as a solvent control at a final concentration of 0.5% v/v or with compounds in DMSO with a resulting final DMSO concentration of 0.5% v/v. Compound treatment was done at concentrations of 0.39, 0.78, 1.56, 3.12, 6.24, 12.5, 25, 50, 100, and 200 uM in duplicate on each plate. Cells were treated with compounds for 1, 24, or 72 hr. Carbonyl […] m-chloro-phenylhydrazone (CCCP) and taxol were used as positive controls for mitochondrial function and cytoskeletal stability, respectively; DMSO served as the negative control for this experiment. Cells were fixed by the direct addition of 50 uL formaldehyde in Hank's Balanced Salt Solution (HBSS) to a final concentration of 3.7%. After incubation in the fixation medium for 30 min at room temperature (293-298 K), cells were rinsed twice with HBSS and treated with cell permeabilization buffer (16 uL of 0.5% Triton X-100) for 10 min at room temperature (293-298 K) before labeling. For mitochondrial membrane potential and mitochondrial measurements, pre-fixed cells were incubated with 50 uL of MitoTracker Red CMXRos (Invitrogen) at a concentration of 250 nM for 30 min before fixation. In the remaining cases, post-fixed cells were labeled by incubation with a multiplexed mixture of primary antibodies in HBSS for 60 min at room temperature (293-298 K) to detect immunoreactivity of c-Jun (1:500), phospho-histone H3 (1:100), phospho-histone H2A.x (1:200), p53 (1:400), alpha-tubulin (1:200) and Hoechst 33342 (2 ug/mL). Cells were labeled for multiplexed imaging on two separate plates: a) Hoechst 33342, MitoTracker Red, phospho-histone H3, and alpha-tubulin, and b) Hoechst 33342, phospho-histone H2A.x, and c-Jun. A final rinse with HBSS (50 uL) was performed before analysis. The primary and secondary antibodies for the proteins were phospho-histone H3 (rabbit anti-phospho-histone H3 and FITC-donkey anti-rabbit IgG), phospho-histone H2A.x (mouse anti-phospho-histone H2A.x and FITC-donkey anti-mouse IgG), c-Jun (rabbit anti-phospho-c-Jun and Cy3-donkey anti-rabbit IgG), p53 (sheep anti-p53 and Cy5-donkey anti-sheep IgG), alpha-tubulin (mouse anti-alpha-tubulin and Cy5-donkey anti-mouse IgG). These antibodies are available as the CellCiphr HepG2 assay kit (Millipore).Digital images of each well were captured using a Cellomics ArrayScan VTI (Thermo Scientific Cellomics) (0.8 NA objective, 0.63x optical coupler, and XF-93 filter set) at 20x magnification. The images were acquired using the autofocus feature of the ArrayScan instrument, which entails the following steps. First, the camera focuses on channel 1 (Hoechst 33342), where nuclei are identified. Second, a Z offset of 1 um is used for capturing mitochondria (MitoTracker Red). […]
Take `CCC(C)N(C)C(=O)c1cc2ccccc2c(-c2ccccc2Cl)n1` (stereo not given): the AC50 is 65.8 µM (active).

As to `O=Cc1ccccc1C=O`, the outcome was inactive.

For `Cc1cc(Cc2ccc(N)c(C)c2)ccc1N`, the call was inactive.

For `C=CCc1ccc(OC)c(OC)c1`, the call was inactive.

As to `CC1(C)C(=O)NC(=O)N1CO`, the call was inactive.

As for `CCOCCOCCO`, the result was inactive.

Take `CC(=O)O[C@]1(C(C)=O)CC[C@H]2[C@@H]3C=C(Cl)C4=CC(=O)[C@@H]5C[C@@H]5[C@]4(C)[C@H]3CC[C@@]21C`: the outcome was inactive.

Regarding `CCCCCCCCCCCCCCOS(=O)(=O)O`, the half-maximal activity concentration (AC50) is 98.5 µM (active).

In the case of `CC(C)c1cccc(C(C)C)c1`, the outcome was inactive.

Consider `CCCCCCCCCCCCCCCCO`, for which the outcome was inactive.

Turning to `CCCCC(CC)COP(=O)(OCC(CC)CCCC)OCC(CC)CCCC` (stereo not given), the AC50 was 31.5 µM (active).

In the case of `Nc1nc(Cl)nc2c1ncn2[C@H]1C[C@H](O)[C@@H](CO)O1`, the concentration at half-maximal activity (AC50) was 0.089 µM (active).

Regarding `O=C1CCCCC1`, the result was inactive.

Regarding `CCCCCCC(C=O)=Cc1ccccc1`, the molecule was called inactive.

`CN(C)CCCN1c2ccccc2Sc2ccc(Cl)cc21`: the AC50 is 26 µM (active).

As to `CCCCCCC(CCCCCCCCCCC(=O)OCC(COC(C)=O)OC(C)=O)OC(C)=O` (stereo not given), the AC50 is 39.8 µM (active).

Consider `COc1ccc(OC(F)(F)F)cc1CN[C@H]1CCCN[C@H]1c1ccccc1`, for which the AC50 was 17.7 µM (active).

As to `Nc1nc(=S)c2[nH]cnc2[nH]1`, the concentration at half-maximal activity (AC50) was 21 µM (active).

With `CCN(CC)CCOc1ccc(C(=C(Cl)c2ccccc2)c2ccccc2)cc1`, the AC50 was 11.4 µM (active).

As to `COC(=O)CCCC(=O)OC`, the outcome was inactive.

In the case of `CC(C)NCC(O)c1ccc(O)c(O)c1` (stereo not given), the result was inactive.

On to `NCCOCCOCCN`, for which the AC50 is 15.8 µM (active).

Take `O=NO`: the call was inactive.

As to `CC(C)(O)c1ccc(CNC(=O)c2cccnc2Oc2ccc(F)cc2)cc1`, the call was inactive.

On to `CCc1cc(C2=C(C(=O)O)N(c3ccccc3C(F)(F)F)S(=O)(=O)c3ccccc32)cc2c1OCO2`, for which the molecule was classed as inactive.

As for `CCCCCCCCCC[N+](C)(C)[O-]`, the AC50 was 75 µM (active).

With `Cc1cc(SC2=C(O)C[C@@](CCc3ccc(N)cc3)(C(C)C)OC2=O)c(C(C)(C)C)cc1CO`, the molecule was classed as inactive.

With `CC(=O)CC(c1ccccc1)c1c(O)c2ccccc2oc1=O` (stereo not given), the outcome was inactive.

Regarding `O=[Si]=O`, the call was inactive.

For `Cc1occc(=O)c1O`, the molecule was called inactive.

As for `Cn1cnc2c1c(=O)[nH]c(=O)n2C`, the molecule was called inactive.

Consider `CCCC(=O)O`, for which the molecule was called inactive.

For the molecule `CC(C)OC(=O)C(C)(C)Oc1ccc(C(=O)c2ccc(Cl)cc2)cc1`, the outcome was inactive.

With `CO[C@@H]1COCC[C@@H]1N[C@@H]1CC[C@@](C(=O)N2CCc3ncc(C(F)(F)F)cc3C2)(C(C)C)C1`, the molecule was called inactive.

As to `CC(=O)O`, the AC50 is 92.8 µM (active).

As for `O=C1NC(=O)C(c2ccccc2)(c2ccccc2)N1`, the molecule was classed as inactive.

On to `CC(N)=O`, for which the outcome was inactive.

As to `CC1=C(C)S(=O)(=O)CCS1(=O)=O`, the AC50 is 33.1 µM (active).

For `CCCCCCCC(=O)OC`, the result was inactive.

For the molecule `COc1ccc(C(=O)Nc2nc3ccccc3c(NCc3ccccc3)c2C#N)cc1`, the concentration at half-maximal activity (AC50) was 108 µM (active).
